# Results: PubChem BioAssay (NCATS)
# Inconclusive results are not listed. A call without a number means that no potency is given here. Active and inactive are the calls of the source. Unless noted, calls follow the shape of the dose curve; as a rule, active = well fitted curve in the direction sought with a large enough effect; inconclusive = small, poorly fitted or top-dose-only effect, or another doubt; inactive = no such curve, though single readings can be large; an effect the other way counts as inactive or inconclusive.
# What was measured:
# [1] = Validation of Assay for Modulators of Lamin A Splicing (AID 1459; active = well fitted curve in the direction sought with a large enough effect in the signal ratio; the % refers to the signal ratio;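 also: cells exposed to compound for two days before reading; ratio rise marks activators and ratio drop marks inhibitors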)
# How it was run: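 Dual-reporter HeLa S3 line (lamin A-EGFP minigene, DsRed2) treated with compounds 48 hrs, 0.5% DMSO final. Endpoint: EGFP/DsRed2 total intensity ratio from laser-scanning microplate cytometry.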
# [2] = molecular target: Alpha-galactosidase A (Homo sapiens) (UniProt P06280); assay: Counterscreen for Glucocerebrosidase Inhibitors: qHTS Assay for Human alpha-Galactosidase at pH 4.5 (AID 992)
# Sequence of Alpha-galactosidase A (Homo sapiens) (P06280 whole entry, looked up): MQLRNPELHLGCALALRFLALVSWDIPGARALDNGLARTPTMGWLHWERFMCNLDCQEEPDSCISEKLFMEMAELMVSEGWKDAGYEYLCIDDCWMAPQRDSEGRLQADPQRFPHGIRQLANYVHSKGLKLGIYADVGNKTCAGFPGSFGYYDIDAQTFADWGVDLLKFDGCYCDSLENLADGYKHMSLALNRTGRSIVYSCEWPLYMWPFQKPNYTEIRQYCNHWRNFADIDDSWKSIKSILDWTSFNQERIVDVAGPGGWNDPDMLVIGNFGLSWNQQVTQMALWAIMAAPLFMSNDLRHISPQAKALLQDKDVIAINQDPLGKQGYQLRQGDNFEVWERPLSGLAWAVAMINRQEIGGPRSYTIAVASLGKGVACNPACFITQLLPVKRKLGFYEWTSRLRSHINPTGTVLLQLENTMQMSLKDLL
# How it was run: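 Each compound is preincubated briefly with 2 nM enzyme before substrate addition (80 uM); plates then sit 20 min at ambient temperature, are quenched with 1M NaOH/1M glycine, and read fluorometrically.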
# [3] = molecular target: alpha-glucosidase (Oryza sativa, rice) (UniProt Q653V4); assay: Counterscreen for Glucocerebrosidase Inhibitors: qHTS Assay for Rice alpha-Glucosidase at pH 5.0 (AID 997)
# How it was run: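 Endpoint fluorogenic assay at pH 5.0: compounds (0.7 nM to 77 uM) titrated against 4 nM rice enzyme and 400 uM 4-MU-alpha-glucoside for 20 min at room temperature; NaOH/glycine stop, read ex 365/em 440 nm, Hill-fitted AC50.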
# [4] = Cell Viability - LYMP2-021 (AID 974);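 also: compound exposure lasts 24 hours at 37 °C; nearly all actives have a fitted effect of over 55% in size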
# How it was run: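 ATP luminescence (CellTiter-Glo, 30 min RT) after 24 h compound exposure at 37 C; 2500 human lymphoblastoid cells/well, 5 h settle beforehand. Cytotoxicity = concentration-dependent ATP drop, AC50 by Hill fit.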
# [5] = Cell Viability - LYMP2-023 (AID 975);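 also: cellular ATP measured by luciferase luminescence as viability proxy; series mostly up to about 92 µM; cells exposed to compound for 24 hours at 37 °C; nearly all actives have a fitted effect of over 55% in size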
# How it was run: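 CellTiter-Glo luminescence after 30 min at room temperature; decrease in intracellular ATP reflects toxicity. Cells: human lymphoblastoid line, 2500/well, 24 hr compound exposure at 37 C. AC50 fitted to standard Hill equation from concentration-response.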
# [6] = Cell Viability - LYMP2-025 (AID 976); also: series mostly up to about 92 µM
# How it was run: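 CellTiter-Glo luminescence (cellular ATP) after 24 h compound exposure at 37 C; LYMP2-025 human lymphoblastoid cells, 2500/well, complete medium. Tetraoctylammonium bromide positive control. AC50 by Hill equation fit of qHTS concentration-response.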
# [7] = Cell Viability - LYMP2-002 (AID 977); also: potency is read from the fitted curve at half-maximal effect
# How it was run: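 In this qHTS viability screen, 2500 human lymphoblastoid cells per well receive compound for 24 hr at 37 C, and luciferase-based ATP luminescence gives the viability signal. Tetraoctylammonium bromide serves as positive control.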
# [8] = Cell Viability - LYMP2-006 (AID 978);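 also: series mostly up to about 92 µM; cells exposed to compound for 24 hours; nearly all actives have a fitted effect of over 60% in size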
# How it was run: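 In this cytotoxicity screen, the human lymphoblastoid line grew in complete medium with test compounds for 24 hr at 37 C. Cellular ATP served as the viability signal.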
# [9] = Cell Viability - LYMP2-007 (AID 979);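 also: cells exposed to compound for 24 h before reading; nearly all actives have a fitted effect of over 60% in size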
# How it was run: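 qHTS cytotoxicity: 2500 cells/well, 5 hr 37 C settle, compound 24 hr 37 C, CellTiter-Glo 30 min RT, luminescence. Decrease in ATP = toxicity. AC50 by standard Hill equation; tetraoctylammonium bromide positive control.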
# [10] = Cell Viability - LYMP2-008 (AID 980); also: nearly all actives have a fitted effect of over 60% in size
# How it was run: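 Luminescent ATP read-out (CellTiter-Glo, 30 min RT) after 24 hr compound exposure at 37 C of human lymphoblastoid cells in complete medium. Decrease in ATP taken as cytotoxicity; AC50 derived by standard Hill fit of qHTS concentration-response data.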
# [11] = Cell Viability - LYMP2-010 (AID 981);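 also: cells exposed to compound for 24 hours at 37 °C; nearly all actives have a fitted effect of over 55% in size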
# How it was run: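 qHTS cytotoxicity, 1536-well: 2500 cells/well, 5 hr settle, 24 hr compound at 37 C, CellTiter-Glo 30 min RT, luminescence read. Decrease in ATP = toxicity; AC50 via standard Hill equation. Positive control tetraoctylammonium bromide.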
# [12] = Cell Viability - LYMP2-012 (AID 982);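 also: cellular ATP by luciferase luminescence where a drop means cytotoxicity; cells exposed to compound for one day before reading; nearly all actives have a fitted effect of over 55% in size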
# [13] = Cell Viability - LYMP2-014 (AID 983); also: series mostly up to about 92 µM; nearly all actives have a fitted effect of over 50% in size
# How it was run: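 2500 cells/well, 5 hr 37 C; cpd 24 hr 37 C, complete medium; CellTiter-Glo 30 min RT, luminescence; ATP loss = toxicity; AC50 via Hill eqn; tetraoctylammonium bromide positive control.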
# [14] = Cell Viability - LYMP2-016 (AID 984)
# How it was run: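 Concentration-dependent ATP depletion measured in LYMP2-016 lymphoblastoid cells, 24 h, 37 C; luciferase-based luminescent detection; Hill-equation AC50.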
# [15] = Cell Viability - LYMP2-020 (AID 986)
# How it was run: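 qHTS, 2500 cells/well; 5 hr then 24 hr compound exposure, 37 C; CellTiter-Glo luminescence after 30 min RT; ATP decrease taken as cytotoxicity; AC50 via Hill equation; tetraoctylammonium bromide positive control.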
# [16] = Cell Viability - LYMP2-022 (AID 987); also: nearly all actives have a fitted effect of over 55% in size
# How it was run: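 Luminescent ATP read-out (CellTiter-Glo, 30 min, RT) after 24 hr, 37 C compound exposure of 2500 human lymphoblastoid cells/well in complete medium. Cytotoxicity taken as concentration-dependent ATP loss; AC50 from standard Hill equation.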
# [17] = Cell Viability - LYMP2-024 (AID 988); also: nearly all actives have a fitted effect of over 60% in size
# How it was run: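 ATP-based luminescence (CellTiter-Glo, 30 min RT) after 24 h compound exposure at 37 C of 2500 lymphoblastoid cells/well; decrease in ATP taken as cytotoxicity. qHTS concentration-response fitted to standard Hill equation for AC50.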
# [18] = Cell Viability - LYMP2-026 (AID 989); also: nearly all actives have a fitted effect of over 50% in size
# How it was run: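 qHTS cytotoxicity: 2500 cells/well, 5 hr 37 C, compound 24 hr 37 C, CellTiter-Glo 30 min RT, luminescence. Tetraoctylammonium bromide positive control. AC50 via standard Hill fit.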
# [19] = Cell Viability - LYMP1-002 - Assay at 24 hr (AID 993)
# How it was run: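 CellTiter-Glo luminescence (intracellular ATP) after 24 h compound exposure, 37 C, in LYMP1-002 human lymphoblastoid cells; decreased ATP taken as cytotoxicity. AC50 from standard Hill fit of concentration-response curves.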
# [20] = Cell Viability - LYMP1-002 - Assay at 40 hr (AID 994); also: nearly all actives have a fitted effect of over 60% in size; also: potency is read from the fitted curve at half-maximal effect
# How it was run: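 qHTS cytotoxicity; 2500 cells/well, 5 hr 37 C settle, compound 40 hr 37 C. CellTiter-Glo, 30 min RT, luminescence (ATP). Concentration-response, Hill fit → AC50. Pos. ctrl tetraoctylammonium bromide.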
smiles,measurement,setting,value
CNCCC(Oc1ccccc1OC)c1ccccc1 (configuration not stated),outcome,[1],inactive
N[C@@H](COP(=O)(O)O)C(=O)O,outcome,[2],inactive
same,outcome,[1],inactive
FC(F)(F)c1ccccc1-n1ccnc1,outcome,[2],inactive
same,outcome,[3],inactive
same,outcome,[1],inactive
CCCCNC(=O)NS(=O)(=O)c1ccc(C)cc1,outcome,[4],inactive
same,outcome,[5],inactive
same,outcome,[6],inactive
same,Potency,[7],inactive
same,Potency,[8],inactive
same,outcome,[9],inactive
same,outcome,[10],inactive
same,Potency,[11],inactive
same,Potency,[12],inactive
same,outcome,[13],inactive
same,outcome,[14],inactive
same,Potency,[15],inactive
same,Potency,[16],inactive
same,Potency,[17],inactive
same,outcome,[18],inactive
same,outcome,[19],inactive
same,Potency,[20],inactive
same,outcome,[1],inactive
C#CCN(C)CCCOc1ccc(Cl)cc1Cl,outcome,[1],inactive
CC(C)COCC(CN(Cc1ccccc1)c1ccccc1)N1CCCC1 (configuration not stated),outcome,[1],inactive
O=C(CCNNC(=O)c1ccncc1)NCc1ccccc1,outcome,[2],inactive
same,outcome,[1],inactive
CC(N=C(NC#N)Nc1ccncc1)C(C)(C)C (configuration not stated),outcome,[1],inactive
COC(=O)[C@H]1[C@H]2C[C@@H]3c4[nH]c5cc(OC)ccc5c4CCN3C[C@H]2C[C@@H](OC(=O)c2cc(OC)c(OC)c(OC)c2)[C@@H]1OC,outcome,[6],inactive
same,Potency,[7],79.4 µM (active)
same,Potency,[20],50.1 µM (active)
same,outcome,[3],inactive
same,outcome,[1],inactive
CN(C(=O)CCCOc1ccc2[nH]c(=O)ccc2c1)C1CCCCC1,outcome,[1],inactive
CCOC(=O)c1cnc2c(cnn2CC)c1NN=C(C)C,outcome,[1],inactive
CCN(CC)CC(=O)Nc1c(C)cccc1C,outcome,[2],inactive
same,outcome,[1],inactive
CCN(Cc1ccncc1)C(=O)C(CO)c1ccccc1 (configuration not stated),outcome,[1],inactive
COCCc1ccc(OCC(O)CNC(C)C)cc1 (configuration not stated),outcome,[1],inactive
CCCN1C[C@H](CSC)C[C@@H]2c3cccc4[nH]cc(c34)C[C@H]21,outcome,[1],inactive
COc1ccc(CCN(C)CCCC(C#N)(c2cc(OC)c(OC)c(OC)c2)C(C)C)cc1OC (configuration not stated),outcome,[1],inactive
